Experimental data as given in PubChem BioAssay (NCATS).
Values joined by “and” are separate entries in the source; they are usually repeats but may differ in a detail not shown here. Identical values can stand only once. Results filed as inconclusive are left out. Active and inactive are the calls of the source. Unless noted, calls come from the whole dose curve; as a rule, active = well fitted curve in the direction sought with a large enough effect; inconclusive = small, poorly fitted or top-dose-only effect, or another doubt; inactive = no such curve, though single readings can be large; an effect the other way counts as inactive or inconclusive.

What was measured:
[1] = molecular target: Retinoic acid receptor RXR-alpha (Homo sapiens) (UniProt P19793); experiment: qHTS assay for small molecule antagonists of retinoid X receptor alpha signaling (AID 588546; active = well fitted inhibition curve with a large enough effect in the signal ratio, with a control signal flat, not every such curve was filed as active; the % refers to the signal ratio;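 note: cells stimulated with 9-cis-retinoic acid as agonist; % is set by controls: 0 for no effect and ±100 for the full control effect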); conditions: HEK293T RXRa-UAS-bla, beta-lactamase ratio, antagonist mode
Chain of Retinoic acid receptor RXR-alpha (Homo sapiens) (P19793 whole entry, looked up): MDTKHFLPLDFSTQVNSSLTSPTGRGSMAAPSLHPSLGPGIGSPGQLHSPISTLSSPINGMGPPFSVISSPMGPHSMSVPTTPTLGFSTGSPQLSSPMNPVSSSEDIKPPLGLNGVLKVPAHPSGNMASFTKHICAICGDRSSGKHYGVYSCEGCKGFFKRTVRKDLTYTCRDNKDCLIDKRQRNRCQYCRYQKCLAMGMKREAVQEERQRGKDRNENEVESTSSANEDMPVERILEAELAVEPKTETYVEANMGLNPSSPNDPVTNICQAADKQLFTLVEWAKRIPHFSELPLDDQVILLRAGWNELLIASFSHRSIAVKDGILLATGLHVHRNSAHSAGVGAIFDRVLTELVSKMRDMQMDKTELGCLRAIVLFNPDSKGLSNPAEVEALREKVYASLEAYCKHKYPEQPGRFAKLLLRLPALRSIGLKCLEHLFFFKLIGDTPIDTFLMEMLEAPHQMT
Method in brief: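 Beta-lactamase reporter inhibition, read as CCF4 fluorescence ratio (ex 405, em 460/530 nm) after 2 h at RT. HEK293T UAS-bla cells, 2500/well, were stimulated with 9-cis-RA at 500 or 100 nM final alongside test compound for 18 h at 37 C.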

[2] = molecular target: Thyroid hormone receptor beta (Homo sapiens) (UniProt P10828); experiment: qHTS assay for small molecule antagonists of thyroid hormone receptor beta signaling (AID 588547; active = well fitted inhibition curve with a large enough effect in the signal ratio, with a control signal flat, not every such curve was filed as active; the % refers to the signal ratio;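 note: cells stimulated with 0.4 nM T3 agonist during compound exposure; % is set by controls: 0 for no effect and ±100 for the full control effect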); conditions: TR-UAS-bla HEK293, beta-lactamase ratio, antagonist mode, 18 h
Chain of Thyroid hormone receptor beta (Homo sapiens) (P10828 whole entry, looked up): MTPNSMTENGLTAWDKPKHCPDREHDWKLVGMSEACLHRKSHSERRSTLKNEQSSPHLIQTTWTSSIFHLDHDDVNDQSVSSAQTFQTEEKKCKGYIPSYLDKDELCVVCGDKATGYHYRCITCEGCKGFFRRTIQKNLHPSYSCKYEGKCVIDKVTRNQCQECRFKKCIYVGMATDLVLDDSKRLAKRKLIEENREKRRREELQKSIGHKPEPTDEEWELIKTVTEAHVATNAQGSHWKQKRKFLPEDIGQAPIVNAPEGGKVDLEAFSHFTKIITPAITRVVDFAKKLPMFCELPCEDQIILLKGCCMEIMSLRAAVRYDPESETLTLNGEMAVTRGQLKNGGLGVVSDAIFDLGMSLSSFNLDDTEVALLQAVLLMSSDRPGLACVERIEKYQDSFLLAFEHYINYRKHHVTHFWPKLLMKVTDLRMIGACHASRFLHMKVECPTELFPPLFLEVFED
Method in brief: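 Inhibition of T3-driven (0.4nM final) beta-lactamase reporter activity was measured over 0.59 nM to 92 uM compound after 18 h at 37 C. The cells were GripTite HEK293 TR-UAS-bla in charcoal/dextran-stripped serum, with CCF4 ratio read-out and IC50 from Hill fits.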

[3] = molecular target: Voltage-gated inwardly rectifying potassium channel KCNH2 (Homo sapiens) (UniProt Q12809); experiment: qHTS Assay for Small Molecule Inhibitors of the Human hERG Channel Activity (AID 588834); conditions: U2OS BacMam hERG, FluxOR thallium flux fluorescence; series mostly up to 46.1 µM;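 note: lower thallium flux fluorescence means stronger hERG block; nearly all actives have a fitted effect of over 50% in size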; note: potency is the fitted concentration of half-maximal effect
Chain of Voltage-gated inwardly rectifying potassium channel KCNH2 (Homo sapiens) (Q12809 whole entry, looked up): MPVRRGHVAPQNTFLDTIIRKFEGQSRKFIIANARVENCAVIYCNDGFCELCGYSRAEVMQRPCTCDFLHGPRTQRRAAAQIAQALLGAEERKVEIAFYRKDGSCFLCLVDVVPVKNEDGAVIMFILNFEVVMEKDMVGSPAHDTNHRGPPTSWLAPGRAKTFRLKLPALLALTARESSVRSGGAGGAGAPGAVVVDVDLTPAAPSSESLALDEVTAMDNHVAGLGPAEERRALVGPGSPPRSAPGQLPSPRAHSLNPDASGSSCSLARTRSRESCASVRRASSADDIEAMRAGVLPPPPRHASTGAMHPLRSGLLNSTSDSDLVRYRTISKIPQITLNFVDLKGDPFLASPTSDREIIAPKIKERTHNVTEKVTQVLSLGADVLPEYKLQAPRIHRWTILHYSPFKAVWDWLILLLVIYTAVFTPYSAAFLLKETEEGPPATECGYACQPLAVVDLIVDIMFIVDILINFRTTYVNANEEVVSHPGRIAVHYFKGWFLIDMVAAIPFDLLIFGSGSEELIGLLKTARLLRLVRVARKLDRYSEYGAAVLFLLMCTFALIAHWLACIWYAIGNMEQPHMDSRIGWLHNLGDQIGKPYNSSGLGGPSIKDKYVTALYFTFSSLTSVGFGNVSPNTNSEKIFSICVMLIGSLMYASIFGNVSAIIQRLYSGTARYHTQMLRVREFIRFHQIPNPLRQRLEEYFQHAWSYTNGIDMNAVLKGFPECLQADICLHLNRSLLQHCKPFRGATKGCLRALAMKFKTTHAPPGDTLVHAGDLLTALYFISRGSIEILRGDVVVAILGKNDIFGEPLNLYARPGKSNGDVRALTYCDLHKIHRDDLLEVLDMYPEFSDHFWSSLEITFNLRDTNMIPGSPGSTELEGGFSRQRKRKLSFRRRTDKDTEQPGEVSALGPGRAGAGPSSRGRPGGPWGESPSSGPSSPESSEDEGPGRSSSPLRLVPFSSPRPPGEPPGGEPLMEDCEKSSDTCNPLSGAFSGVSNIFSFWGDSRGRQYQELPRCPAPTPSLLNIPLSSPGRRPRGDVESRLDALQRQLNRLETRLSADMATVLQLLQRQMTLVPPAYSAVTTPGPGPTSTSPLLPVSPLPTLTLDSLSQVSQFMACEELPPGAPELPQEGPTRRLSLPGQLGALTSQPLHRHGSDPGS
Method in brief: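 U2OS cells transduced with hERG via BacMam (MOI ~100), plated 2000/well, loaded with FluxOR thallium dye, compound ~10 min, then stimulation buffer; fluorescence decrease read kinetically; AC50 from Hill fits.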

[4] = molecular target: Luciferin 4-monooxygenase (Photinus pyralis) (UniProt P08659); experiment: Biochemical firefly luciferase enzyme assay for NPC (AID 624030);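 note: purified P. pyralis luciferase at 10 nM with luciferin and ATP substrate; 0% = DMSO and -100% = full luciferase inhibition by PTC124 control; nearly all actives have a fitted effect of over 70% in size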; conditions: purified P. pyralis luciferase, luminescence, 5 min; series mostly up to 58.6 µM
Chain of Luciferin 4-monooxygenase (Photinus pyralis) (P08659 whole entry, looked up): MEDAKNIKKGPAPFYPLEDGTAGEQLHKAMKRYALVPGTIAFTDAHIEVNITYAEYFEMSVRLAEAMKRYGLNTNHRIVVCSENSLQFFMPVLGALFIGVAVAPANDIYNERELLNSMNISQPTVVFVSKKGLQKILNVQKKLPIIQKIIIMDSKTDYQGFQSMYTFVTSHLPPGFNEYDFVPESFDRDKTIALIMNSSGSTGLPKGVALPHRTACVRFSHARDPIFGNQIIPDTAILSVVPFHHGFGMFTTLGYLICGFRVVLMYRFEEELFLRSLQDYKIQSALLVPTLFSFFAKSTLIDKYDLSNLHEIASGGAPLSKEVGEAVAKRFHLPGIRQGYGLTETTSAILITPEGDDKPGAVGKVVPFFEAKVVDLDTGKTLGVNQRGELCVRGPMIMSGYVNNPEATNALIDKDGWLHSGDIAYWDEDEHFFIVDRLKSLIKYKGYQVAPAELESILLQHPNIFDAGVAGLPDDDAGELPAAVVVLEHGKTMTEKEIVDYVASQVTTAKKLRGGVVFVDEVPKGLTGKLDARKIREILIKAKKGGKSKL
Method in brief: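 Direct inhibition of firefly luciferase enzyme (10 nM final, 50 mM Tris Acetate) assessed by luminescence within 5 minutes. Percent activity scaled between DMSO and PTC124 positive control, with concentration-effect curves classified by fit quality and response.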

[5] = S16 Schwann cell viability assay (CellTiter-Glo assay) (AID 624031); conditions: S16 rat Schwann cells viability, 24 h; series mostly up to 57.5 µM;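 note: cellular ATP luminescence as a viability measure; plate controls were DMSO-treated cells for no effect and cell-free wells for full effect; nearly all actives have a fitted effect of over 70% in size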
Method in brief: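 Untransfected S16 rat Schwann cells; compound 24 h, 37 °C/5% CO2; CellTiter-Glo ATP luminescence. % activity vs no-cell wells and DMSO controls (0%); concentration-effect curves classed by r2, response magnitude, activity.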

[6] = S16 Schwann cell PMP22 intronic element firefly luciferase assay (AID 624032); conditions: S16 rat Schwann cells, PMP22 element FLuc, 24 h; series mostly up to 57.5 µM;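 note: plate controls were DMSO for no effect and PTC124 positive control mean for full effect; nearly all actives have a fitted effect of over 30% in size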
Method in brief: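 Luciferase reporter of PMP22 intronic-element expression in stably transfected S16 rat Schwann cells, read by ONE-Glo luminescence after 24 h compound exposure at 37 C. Activity scaled between DMSO (0%) and positive-control PTC124; concentration-effect curves quality-classified.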

[7] = qHTS assay for small molecule activators of the p53 signaling pathway (AID 651743; active = well fitted activation curve with a large enough effect in the signal ratio, not every such curve was filed as active; the % refers to the signal ratio; note: % of control where 0% means no effect); conditions: HCT-116 p53RE-bla, beta-lactamase FRET ratio, 16 h; active compounds read high
Method in brief: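 Screen for p53 pathway agonists uses stably transfected p53RE-bla HCT-116 cells, 4,000 per well, treated 16 h at 37 C with compounds in DMSO.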

[8] = qHTS assay for small molecule activators of the nuclear factor-kappa B (NF-kB) signaling pathway (AID 651749; active = well fitted activation curve with a large enough effect in the signal ratio; the % refers to the signal ratio; note: % of control where 0% means no effect); conditions: NF-kB-bla ME-180 cells, beta-lactamase FRET ratio, 16 h; active compounds read high
Method in brief: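 Stably transfected ME-180 line; NF-kB response element upstream of beta-lactamase. Treatment: compound or DMSO, 16 hr. Detection: fluorescent FRET substrate.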

[9] = qHTS assay for environmental chemicals that activate the Aryl hydrocarbon Receptor (AhR) signaling pathway (AID 651777); conditions: 1A2-DRE human hepatoma cells, luciferase, 24 h; active compounds read high; note: % of control where 0% means no effect; nearly all actives have a fitted effect of over 15% in size
Method in brief: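 Luminescence read-out: One-Glo added for 30 min at RT after 24 hr compound treatment (37 C, 5% CO2) of human hepatoma cells expressing a DRE/CYP1A2 promoter–luciferase reporter; increased signal indicates AhR activation.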

[10] = molecular target: Peroxisome proliferator-activated receptor alpha (Homo sapiens) (UniProt Q07869); experiment: qHTS assay for small molecule agonists of the peroxisome proliferator-activated receptor alpha (PPARalpha) signaling pathway (AID 651778); conditions: PathHunter PPARalpha complementation, chemiluminescence, 6 h; active compounds read high; note: % of control where 0% means no effect
Chain of Peroxisome proliferator-activated receptor alpha (Homo sapiens) (Q07869 whole entry, looked up): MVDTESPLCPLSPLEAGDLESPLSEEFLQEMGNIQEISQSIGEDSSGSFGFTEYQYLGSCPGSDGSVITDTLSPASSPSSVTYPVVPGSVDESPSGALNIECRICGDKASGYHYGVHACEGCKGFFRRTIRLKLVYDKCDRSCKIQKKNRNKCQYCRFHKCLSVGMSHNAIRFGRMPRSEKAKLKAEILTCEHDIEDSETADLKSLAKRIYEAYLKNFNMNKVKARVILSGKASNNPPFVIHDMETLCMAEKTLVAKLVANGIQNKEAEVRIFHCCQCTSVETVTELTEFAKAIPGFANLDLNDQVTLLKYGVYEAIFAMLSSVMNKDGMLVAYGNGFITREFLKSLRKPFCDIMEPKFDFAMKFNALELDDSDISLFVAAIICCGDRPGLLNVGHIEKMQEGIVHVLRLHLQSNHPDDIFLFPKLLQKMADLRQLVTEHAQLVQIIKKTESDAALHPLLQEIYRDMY
Method in brief: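 Chemiluminescence from complemented enzyme reported PPARalpha activation in cells after 6 hr of compound treatment at 37 C. The detection reagent was incubated for 60 min at room temperature, and compounds were scored as agonists.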

[11] = qHTS assay for small molecule agonists of the antioxidant response element (ARE) signaling pathway measured by Nrf2-dependant transcriptional activity (AID 720636; active = well fitted curve in the direction sought with a large enough effect in the repeat runs; an effect the other way counts as inactive or inconclusive;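 note: HepG2 cells with an ARE-driven luciferase reporter; % of control where 0% means no effect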); conditions: ARE-luc HepG2, Nrf2 luciferase reporter, 16 h; series mostly up to 92.4 µM
Method in brief: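 HepG2 ARE-luc reporter line, 1% dialyzed FBS; 6 hr attachment at 37 C, compound pinned in, 16 hr at 37 C/5% CO2; ONE-Glo, 30 min RT, luminescence read.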

[12] = qHTS assay for small molecule agonists of the antioxidant response element (ARE) signaling pathway measured by Nrf2-dependant transcriptional activity - cell viability counter screen (AID 720653; active = well fitted curve in the direction sought with a large enough effect in the repeat runs; an effect the other way counts as inactive or inconclusive; note: % is set by controls: 0 for no effect and ±100 for the full control effect); conditions: ARE-bla HepG2 viability, CellTiter-Glo ATP luminescence, 16 h; active compounds read low
Method in brief: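 Cytotoxicity counter screen: intracellular ATP quantified by CellTiter-Glo luminescence in the same ARE-bla HepG2 plates, after 16 h compound exposure and a 2 h beta-lactamase substrate step.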

[13] = qHTS assay for small molecule antagonists of the retinoid-related orphan receptor gamma (ROR-gamma) signaling pathway - cell viability counter screen (AID 720652; active = well fitted curve in the direction sought with a large enough effect in the repeat runs; an effect the other way counts as inactive or inconclusive;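 note: compound exposure lasted 16 hr before ATP read; % is set by controls: 0 for no effect and ±100 for the full control effect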); conditions: RORgamma reporter cell line viability counter screen; series mostly up to 92.2 µM
Method in brief: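 Counter screen in CHO cells carrying TET-inducible ROR-gamma and an ROR response element-luciferase reporter; cells plated 5 hr, compound pinned, doxycycline added, then 16 hr at 37 C. Viability read as intracellular ATP by CellTiter-Glo luminescence.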

[14] = qHTS assay for small molecule agonists of the antioxidant response element (ARE) signaling pathway (AID 651741; active = well fitted activation curve with a large enough effect in the signal ratio; the % refers to the signal ratio; note: potency is the fitted concentration of half-maximal effect; for activation: % of control where 0% means no effect); conditions: HepG2 ARE-bla reporter, beta-lactamase FRET ratio, 16 h; series mostly up to 96 µM
Method in brief: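 Seeding 2,000 ARE-bla HepG2 cells per well preceded a 5 h incubation at 37 C/5% CO2 and a 16 h compound exposure at 37 C. Beta-lactamase reporter activity was then quantified by fluorescence after 2 h with LiveBLAzer B/G FRET substrate.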

[15] = qHTS assay to identify small molecules that stimulate interleukin-8 (IL-8) secretion (AID 651758; active = well fitted activation curve with a large enough effect in the signal ratio; the % refers to the signal ratio; note: 0% is about no effect); conditions: HTRF ratio (665/615); series mostly up to 92.2 µM
Method in brief: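 Secreted IL-8 measured by TR-FRET sandwich (cryptate and XL665 antibodies) from THP-1 cells exposed to compound overnight (16 hrs, 37 C).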

[16] = molecular target: Nuclear receptor ROR-gamma (Homo sapiens) (UniProt P51449); experiment: qHTS assay for small molecule antagonists of the retinoid-related orphan receptor gamma (ROR-gamma) signaling pathway (AID 651802); conditions: ROR-gamma antagonist cell reporter assay; series mostly up to 92.2 µM; note: % is set by controls: 0 for no effect and ±100 for the full control effect; nearly all actives have a fitted effect of over 60% in size
Chain of Nuclear receptor ROR-gamma (Homo sapiens) (P51449 whole entry, looked up): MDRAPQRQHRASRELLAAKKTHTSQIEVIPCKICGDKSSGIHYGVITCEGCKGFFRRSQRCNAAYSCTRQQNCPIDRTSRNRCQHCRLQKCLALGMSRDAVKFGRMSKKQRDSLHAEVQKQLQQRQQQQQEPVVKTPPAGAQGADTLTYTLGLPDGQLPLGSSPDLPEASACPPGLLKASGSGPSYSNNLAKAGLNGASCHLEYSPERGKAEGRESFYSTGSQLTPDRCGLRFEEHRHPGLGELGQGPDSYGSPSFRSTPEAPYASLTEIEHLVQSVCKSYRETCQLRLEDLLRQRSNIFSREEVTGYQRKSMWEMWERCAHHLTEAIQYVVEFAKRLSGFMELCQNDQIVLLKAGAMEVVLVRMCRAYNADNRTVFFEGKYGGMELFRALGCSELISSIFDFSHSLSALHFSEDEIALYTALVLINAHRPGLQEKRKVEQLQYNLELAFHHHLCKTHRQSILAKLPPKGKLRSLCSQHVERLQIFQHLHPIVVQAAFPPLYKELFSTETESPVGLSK
Method in brief: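 CHO cells carrying TET-inducible ROR-gamma and an ROR response element–luciferase reporter were exposed to compound, then induced with doxycycline. After 16hr at 37C, luminescence was read; lower signal indicates antagonism.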

[17] = S16 Schwann cell PMP22 intronic element beta-lactamase assay (AID 624044; calls by dose curve;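 note: 0% = DMSO and -100% = potassium clavulanate positive control; nearly all actives have a fitted effect of over 15% in size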); conditions: S16 rat Schwann cells, PMP22 element beta-lactamase FRET, 24 h; series mostly up to 38.3 µM
Method in brief: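 Rat S16 Schwann cells with beta-Lac driven by a PMP22 intronic element, compound-treated 24 h at 37 °C. LiveBLAzer FRET B/G read: 460 nm normalized to potassium clavulanate vs DMSO; 535 nm FRET as viability; concentration-effect curves classified.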

Cc1c(C(=O)NCCO)[n+](=O)c2ccccc2n1[O-]
inactive: max response [1] -2.52% | activity change % (negative = inhibition) [2] -3.26% | Potency [3] | Potency [4] | outcome [5] | Potency [6] | activation [7] 3.58% | activation [8] -3.75% | activation [9] -0.247% | max response [10] -1.31% | outcome [11] | max response [12] -7.99%

CC(=O)Nc1ccccc1
inactive: max response [1] -0.837% | activity change % (negative = inhibition) [2] 8.98% | Potency [3] | Potency [4] | outcome [5] | Potency [6] | activation [8] -0.999% | activation [9] -1.4% | max response [10] -5.14% | outcome [11] | outcome [13] | max response [12] -3.41%

CCCC(O)C(CC)CO (stereo unspecified)
inactive: max response [1] 8.72% | activity change % (negative = inhibition) [2] 10.7% | Potency [3] | Potency [4] | outcome [5] | Potency [6] | Potency [14] | activation [7] 1.06% | activation [8] 0.969% | outcome [15] | activation [9] 0.804% | max response [10] -4.25% | outcome [16] | outcome [11] | outcome [13] | max response [12] 0.4%

Cc1cc(C)nc(NS(=O)(=O)c2ccc(N)cc2)n1
inactive: max response [1] -0.622% and -18.2% | activity change % (negative = inhibition) [2] -2.95% and 11.9% | Potency [3] | Potency [4] | outcome [5] | Potency [6] | Potency [14] | activation [7] -3.59% and 3.14% | activation [9] -1.73% and 0.131% | max response [10] -5.72% and -2.38% | outcome [11] | outcome [13] | max response [12] -4.69% and 1.65%

CC[C@]12CCCN3CCc4c(n(c5ccccc45)[C@@](O)(C(=O)OC)C1)[C@@H]32
active: Potency [3] 0.398 µM

Cc1cc(O)cc(C)c1Cl
active: Potency [14] 10.9 µM
inactive: max response [1] 1.2% | activity change % (negative = inhibition) [2] 6.71% | Potency [3] | Potency [4] | outcome [5] | Potency [6] | outcome [17] | activation [8] -0.418% | max response [10] -0.107% | outcome [11] | max response [12] 0.227%

C=CCNC(N)=S
inactive: max response [1] -16.9% | activity change % (negative = inhibition) [2] -17.1% | Potency [3] | Potency [4] | outcome [5] | Potency [6] | Potency [14] | activation [7] -1.91% | activation [8] -0.527% | outcome [15] | activation [9] 0.627% | max response [10] -1.33% | outcome [11] | outcome [13] | max response [12] 0.701%
